Source: PubChem BioAssay AID841 (Emory University Molecular Libraries Screening Center, 2007)
Among all 140,000 compounds or so, about 2,100 (1.5%) were called active. No stated cut-off is given here; in the data, active means protection mostly above about 24% (no sharp cut-off); inactive means mostly below about 26%. This excerpt belongs to a sample that is enriched for actives.

Test: compounds protecting cells from measles virus cytopathic effect, primary screen, measles RdRp inhibitor project, single point, MLSMR library, absorbance (AID 841)
Conditions: Measles virus-infected cells, CPE protection, at 4 µM, stronger effect = higher value

Row | SMILES | protection (pct of control)
1 | CCC(C)NC(=O)c1ccc(N2CCC3(CC2)OCCO3)c([N+](=O)[O-])c1 (centres undefined) | 13.6% (inactive)
2 | O=C(Cn1nc(Cc2cccnc2)c2ccccc2c1=O)NCC1CCCO1 (centres undefined) | 2.54% (inactive)
3 | CCc1cc(-c2n[nH]c(=S)n2CC(C)C)cs1 | 1.82% (inactive)
4 | Cc1cccc(Cn2c(SCCO)nc3c2c(=O)n(C)c(=O)n3C)c1 | 38.3% (active)
5 | COc1cc(/C=N/O)ccc1OCc1ccc([N+](=O)[O-])cc1 | 30% (inactive)
6 | CNC(=S)N/N=C/c1ccc(OCc2ccccc2)c(Br)c1 | 4.55% (inactive)
7 | Cc1ccc(S(=O)(=O)NCC(=O)N(CC(=O)NC(C)(C)C)Cc2cccs2)cc1 | 32.1% (active)
8 | C/C(=N/NC(=O)c1ccc(Br)o1)c1ccc(C)o1 | 13% (inactive)
9 | Cc1ccc(S(=O)(=O)N(C)C)cc1NC(=O)COC(=O)c1c(C)noc1C | 9.42% (inactive)
10 | Cc1ccnc(NC(=O)Cn2ccc([N+](=O)[O-])n2)c1 | 6.33% (inactive)
11 | Cn1ncc2c(Nc3cccc4ccccc34)ncnc21 | 3.59% (inactive)
12 | CCOC(=O)c1c(C)[nH]c(=S)c(C#N)c1-c1ccccc1 | 1.99% (inactive)
13 | CCCCCCCCC(=O)NCCOc1ccccc1 | 6.49% (inactive)
14 | CC1(C)CCc2nc(SCc3ccccc3)c(C#N)cc2C1 | 17.7% (inactive)
15 | Cc1cc(C(=O)CSc2nc(N)cc(=O)[nH]2)c(C)n1-c1cccc(F)c1 | 24.8% (inactive)
16 | Cc1cc(-c2ccc(/C=N/n3cnnc3)o2)c([N+](=O)[O-])cc1C | 28.4% (inactive)
17 | COc1ccc(C)cc1NC(=O)CSc1ccc(Cl)cc1 | 9.52% (inactive)

Row | SMILES | protection (pct of control)
18 | O=[N+]([O-])c1ccccc1SNc1ccccn1 | 4.84% (inactive)
19 | O=[N+]([O-])c1ccc(NCCCO)c(C(F)(F)F)c1 | 10.7% (inactive)
20 | CCCCC(NS(=O)(=O)c1ccc(C)cc1)C(=O)Oc1ccc2c3c(c(=O)oc2c1)CCC3 (centres undefined) | 9.68% (inactive)
21 | O=C(C(Cl)Cl)N1CCN(c2ccccn2)CC1 | 29.5% (active)
22 | CC1CN(S(=O)(=O)c2ccc(C(=O)Nc3sccc3C(N)=O)cc2)CC(C)O1 (centres undefined) | 9.47% (inactive)
23 | O=C(COc1ccc2oc3c(c2c1)CCCC3)Nc1ccccn1 | 9.54% (inactive)
24 | CCCCn1c(=O)c(CCC(=O)OCC(=O)Nc2ccc(C)c(Cl)c2)nc2ccccc21 | 23.4% (inactive)
25 | NC1=NC(=O)C(Cc2cccc(Cl)c2Cl)S1 (centres undefined) | 22.3% (inactive)
26 | CCc1cccc(NC(=O)CCC(=O)O)c1 | 4.18% (inactive)
27 | Cc1ccc(Cl)cc1-c1ccc(/C=N/n2cnnc2)o1 | 70.5% (active)
28 | CCOc1ccccc1C1C(C(=O)OC)=CN(C)C=C1C(=O)OC | 48.9% (active)
29 | Cc1cc(OC(=O)c2c(Cl)cccc2Cl)nc(C)n1 | 8.28% (inactive)
30 | O=C(CCSCCc1ccccn1)Nc1nccs1 | 45.9% (active)
31 | Cn1nccc1CNC(=O)c1ccnn1C | 24.5% (inactive)
32 | CC(C)c1nccn1S(=O)(=O)c1cc([N+](=O)[O-])ccc1Cl | 14.2% (inactive)
33 | O=C(CSc1nc2c(cnn2-c2ccc(F)cc2)c(=O)[nH]1)N1CCCCCC1 | 6.65% (inactive)
34 | O=C(O)c1ccc2c(c1)C(=O)N(NC(=O)c1ccc(O)cc1)C2=O | 16.8% (inactive)
